Screening results (PubChem BioAssay)
PAFAH1B2 inh: inhibitors of human PAFAH1B2. P68402. recombinant PAFAH1B2, FP-rhodamine activity probe, fluorescence polarization. inhibition, % at 3.39 µM. actives 1.2% (n = 340,000);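 active means inhibition above the mean of all tested compounds plus 3 SD, cut at about 24% in these data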
Target sequence (P68402 whole entry, looked up): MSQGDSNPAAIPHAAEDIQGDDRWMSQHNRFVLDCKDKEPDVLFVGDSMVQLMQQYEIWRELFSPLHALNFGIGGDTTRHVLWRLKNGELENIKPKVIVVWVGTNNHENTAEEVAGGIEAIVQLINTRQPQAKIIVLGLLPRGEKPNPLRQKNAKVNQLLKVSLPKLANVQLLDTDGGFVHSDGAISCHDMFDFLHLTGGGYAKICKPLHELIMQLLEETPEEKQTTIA
PAFAH2 inh: inhibitors of human PAFAH2 | recombinant PAFAH2, FP-rhodamine activity probe, fluorescence polarization | Q99487 | actives 0.99% (n = 340,000) | inhibition, % at 3.39 µM | AID 492956;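 active means inhibition above the mean over all tested compounds plus 3 SD, cut at about 30% in these data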;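 further: inhibitors block probe labeling of enzyme so polarization drops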
DSG3 Ab inh: blocks pemphigus antibody binding to human desmoglein-3 | P32926 | DSG3-coupled beads, scFv-anti-DSG3-GFP binding, flow cytometry; hits give low values | binding (percent of control), % at 10 µM | actives 0.48% (n = 310,000) | AID 588358;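 active means binding more than 3 SD below its plate's average and above zero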;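 further: hits lower antibody fragment binding to DSG3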
pPAFAH FP inh: inhibitors of human plasma PAF acetylhydrolase (pPAFAH) | inhibition, % at 3.39 µM | actives 1.5% (n = 330,000) | recombinant pPAFAH, FP-rhodamine probe fluorescence polarization | AID 463082;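 active means inhibition above the mean inhibition across the screen plus 3 SD, cut at about 25% in these data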;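 further: inhibitors block binding of the rhodamine activity-based probe so polarization drops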
Target sequence (Q13093 whole entry, looked up): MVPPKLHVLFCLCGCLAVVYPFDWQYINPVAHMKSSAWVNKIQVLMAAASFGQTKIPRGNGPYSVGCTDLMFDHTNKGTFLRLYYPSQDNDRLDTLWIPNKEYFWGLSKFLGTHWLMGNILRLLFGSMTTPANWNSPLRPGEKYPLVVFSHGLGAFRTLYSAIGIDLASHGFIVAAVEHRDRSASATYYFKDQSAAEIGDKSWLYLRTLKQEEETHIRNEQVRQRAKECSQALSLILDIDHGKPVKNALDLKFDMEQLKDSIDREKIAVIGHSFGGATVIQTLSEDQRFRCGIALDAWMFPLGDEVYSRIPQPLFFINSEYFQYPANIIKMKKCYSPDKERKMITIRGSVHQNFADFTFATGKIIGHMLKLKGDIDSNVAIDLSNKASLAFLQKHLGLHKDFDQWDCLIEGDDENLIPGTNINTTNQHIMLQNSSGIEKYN
PfM18AAP inh-1: PfM18AAP enzyme inhibition; recombinant PfM18AAP, H-Glu-NHMec fluorogenic cleavage; inhibition, % at 7.35 µM; actives 1.2% (n = 290,000); AID 1822;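 active means inhibition above the campaign mean inhibition over all tested compounds plus 3 SD, cut at about 28% in these data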
PAFAH1B3 inh: PAFAH1B3 (human) inhibition. Q15102. recombinant PAFAH1B3, FP-rhodamine probe, fluorescence polarization. inhibition, % at 3.39 µM. actives 0.28% (n = 340,000). AID 492972;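 active means inhibition above the screen-wide average of all tested compounds plus 3 SD, cut at about 25% in these data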
PfM18AAP inh-2: confirmation of Plasmodium falciparum M18 aspartyl aminopeptidase inhibitors; shares compounds with PfM18AAP inh-1; recombinant PfM18AAP, H-Glu-NHMec fluorogenic cleavage; inhibition, % at 7.35 µM; actives 28% (n = 2,400); AID 2170;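 active means mean inhibition over replicate wells above the hit cutoff set for the earlier primary screen, cut at about 29% in these data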
CTSL1 counter: counter-screen for PFM18AAP inhibitors: confirmation of human cathepsin L inhibitors; shares compounds with PfM18AAP inh-1; purified cathepsin L1, Z-Leu-Arg-MCA fluorescence; inhibition, % at 5.96 µM; 2,400 tested, under 10 active;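 active means average inhibition across replicates above the hit cutoff set in the earlier primary screen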
pPAFAH confirm: confirmation of human plasma PAF acetylhydrolase (pPAFAH) inhibitors | shares compounds with pPAFAH FP inh | recombinant pPAFAH, FP-Rh probe fluorescence polarization | inhibition, % at 3.39 µM | actives 72% (n = 2,300) | AID 463230;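 active means mean inhibition of the triplicate above the hit cutoff set for the earlier primary screen, cut at about 25% in these data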
Large screens that a line does not name were inactive (follow-up assays come after a bar, where shown). In the library only some 3.8% were active in any assay of this set; here they are far more common.

FC(F)(F)c1ccc2c(c1)N(CCCN1CCN(CCCl)CC1)c1ccccc1S2	pPAFAH FP inh 38 | pPAFAH confirm 31
CCN1C[C@]2(C)CC[C@H](OC)[C@]34C2[C@H](OC(C)=O)[C@@]2(OCO[C@@]25C[C@H](OC)[C@H]2C[C@]3(O)C5[C@H]2OC)[C@@H]14	none
CCN1CCN(Cc2cc3c(cc2[N+](=O)[O-])OCO3)CC1	PfM18AAP inh-1 48 | PfM18AAP inh-2 inactive | CTSL1 counter inactive
CN1CCc2cc(O)cc3c2[C@H]1Cc1ccc(O)c(O)c1-3	none (no result: PfM18AAP inh-1)
CC1CC2(C)C(CCC3C2CCC2(C)C(OP(=O)(N4CC4)N4CC4)CCC32)CC1=O (stereo unspecified)	none (no result: pPAFAH FP inh, PfM18AAP inh-1)
Nc1ncc([N+](=O)[O-])s1	none (no result: PfM18AAP inh-1)
C=CCn1c(O)c(C(CC)=Nc2ccc(N(C)C)cc2)c(=O)[nH]c1=O	pPAFAH FP inh 34, PfM18AAP inh-1 52 (no result: PAFAH1B2 inh, PAFAH2 inh, PAFAH1B3 inh) | PfM18AAP inh-2 inactive | CTSL1 counter inactive
Cc1cc(C)cc(-n2c(O)c(C=Nc3ccc(N4CCOCC4)cc3)c(=O)[nH]c2=S)c1	none
C[C@]12CCC3C(CC[C@H]4C[C@@H](O)CC[C@]34C)C1C/C(=N/O)[C@@H]2O (stereo partly specified)	none (no result: PfM18AAP inh-1)
O=c1ccc2cc(O[C@@H]3O[C@@H](CO)[C@H](O)[C@@H](O)[C@@H]3O)c(O)cc2o1	PfM18AAP inh-1 32 | PfM18AAP inh-2 inactive | CTSL1 counter inactive
CC1CN1P(=S)(c1ccccc1)N1CC1C (stereo unspecified)	none (no result: pPAFAH FP inh, PfM18AAP inh-1)
Cc1cccc(N=Cc2c(O)n(-c3ccccc3C)c(=O)[nH]c2=O)c1	none
Cc1ccc2c(c1Cl)NC(C(=O)O)C1CC(Sc3ccccc3[N+](=O)[O-])C(Cl)C21 (stereo unspecified)	PAFAH2 inh 43, DSG3 Ab inh 41, pPAFAH FP inh 49 | pPAFAH confirm 42
Cc1ccccc1-n1c(O)c(C=Nc2ccc(N(C)C)cc2)c(=O)[nH]c1=O	pPAFAH FP inh 46, PfM18AAP inh-1 46 | PfM18AAP inh-2 inactive | CTSL1 counter inactive | pPAFAH confirm inactive
COC(=O)C1=C(c2ccc(F)cc2OCc2ccccc2)C[C@@H]2CC[C@H]1N2C(=O)NCCCOC(C)C	none (no result: PfM18AAP inh-1)
C=CCn1c(O)c(C(CC)=Nc2ccc3c(c2)CCC3)c(=O)[nH]c1=O	none (no result: DSG3 Ab inh)
O=C1NC(=O)N(Cc2ccc(F)cc2)C(=O)/C1=C\C=C\c1ccco1	PAFAH1B2 inh 30, pPAFAH FP inh 36 | pPAFAH confirm inactive
O=C1NC(=O)C(C2CCCCCC2)C(=O)N1	none (no result: pPAFAH FP inh, PfM18AAP inh-1)
CCN(CC)C(=O)c1ccc(NC(=O)c2cccc(S(=O)(=O)N3CCN(Cc4ccccc4)CC3)c2)cc1	none (no result: PfM18AAP inh-1)
N#Cc1c(/N=C/c2ccc(O)cc2O)sc2c1C1CCN2CC1	PfM18AAP inh-1 40 | PfM18AAP inh-2 inactive | CTSL1 counter inactive
CCN(CC)c1ccc(N=Cc2c(O)n(-c3ccc(Cl)cc3)c(=O)[nH]c2=O)cc1	none
Cc1ccc(N2C(=O)NC(=O)/C(=C/C=C/c3ccco3)C2=O)cc1	none
O=C(c1ccco1)c1cn(Cc2ccccc2Cl)c2ccccc12	pPAFAH FP inh 74 | pPAFAH confirm 76
N#Cc1ccccc1Cn1cc(C(=O)c2ccco2)c2ccccc21	pPAFAH FP inh 72 (no result: DSG3 Ab inh) | pPAFAH confirm 77
CC(C)c1ccc(N2C(=O)NC(=O)/C(=C/C=C/c3ccco3)C2=O)cc1	pPAFAH FP inh 43 | pPAFAH confirm inactive
Cc1cccc(N2C(=O)NC(=O)/C(=C/c3cc4c(cc3[N+](=O)[O-])OCO4)C2=O)c1	pPAFAH FP inh 42 | pPAFAH confirm inactive
CCc1ccc(N2C(=O)NC(=O)/C(=C\C=C\c3ccco3)C2=O)cc1	none
CCN(CC)C(=O)c1ccc2c(c1)C1C(Cl)C(Sc3ccccc3[N+](=O)[O-])CC1C(C(=O)O)N2 (stereo unspecified)	PAFAH1B2 inh 33, PAFAH2 inh 53, pPAFAH FP inh 68, PAFAH1B3 inh 26 | pPAFAH confirm 36
O=c1[nH]sc2cc(F)ccc12	DSG3 Ab inh 4.9, PfM18AAP inh-1 58 (no result: pPAFAH FP inh) | PfM18AAP inh-2 37 | CTSL1 counter inactive
COc1cc(C2(C#N)CCN(C)CC2)cc(OC)c1OC	none (no result: pPAFAH FP inh, PfM18AAP inh-1)
CC(=O)N1CCN(c2ccc(N=Cc3c(O)n(-c4ccc(Cl)cc4)c(=O)[nH]c3=O)cc2)CC1	pPAFAH FP inh 41 | pPAFAH confirm inactive
CCC(=O)c1ccc(OCC(=O)N2CCN(CC(=O)Nc3ccccc3C(F)(F)F)CC2)cc1	none (no result: PfM18AAP inh-1)
C=CCn1c(O)c(C=Nc2ccc(N(CC)CC)cc2)c(=O)[nH]c1=O	pPAFAH FP inh 43, PfM18AAP inh-1 50 | PfM18AAP inh-2 inactive | CTSL1 counter inactive | pPAFAH confirm inactive
CN1CCc2cc3c(c4c2C1Cc1ccccc1-4)OCO3 (stereo unspecified)	pPAFAH FP inh 29, PfM18AAP inh-1 50 | PfM18AAP inh-2 inactive | CTSL1 counter 46
O=C1NC(=O)C(=Cc2cc3c(cc2[N+](=O)[O-])OCO3)C(=O)N1	PfM18AAP inh-1 40 (no result: DSG3 Ab inh) | PfM18AAP inh-2 inactive | CTSL1 counter inactive
COC(=O)C1=C(c2ccccc2OCc2ccccc2)C[C@@H]2CC[C@H]1N2C(=O)NCc1cccc(C(F)(F)F)c1	none (no result: PfM18AAP inh-1)
O=c1c2ccccc2nc(/C=C/c2ccc(O)c(O)c2)n1-c1ccccc1	pPAFAH FP inh 30, PfM18AAP inh-1 63 | PfM18AAP inh-2 41 | CTSL1 counter inactive
O=c1[nH]c(=S)n(-c2ccc(Br)cc2)c(O)c1C=Nc1ccc(N2CCOCC2)cc1	pPAFAH FP inh 57 | pPAFAH confirm 33
CN(C)C1C(=O)C(C(N)=O)=C(O)C2(O)C(=O)C3=C(O)c4c(O)cccc4C(C)(O)C3CC12 (stereo unspecified)	pPAFAH FP inh 36, PfM18AAP inh-1 36 | PfM18AAP inh-2 inactive | CTSL1 counter inactive | pPAFAH confirm inactive
C[n+]1c(-c2ccccc2)c2cc(N)ccc2c2ccc(N)cc21	PAFAH1B2 inh 87, PAFAH2 inh 92, pPAFAH FP inh 68, PfM18AAP inh-1 34, PAFAH1B3 inh 121 | pPAFAH confirm 52
CCC1CN1P(=O)(N1CCCC1)N1CC1CC (stereo unspecified)	none (no result: pPAFAH FP inh, PfM18AAP inh-1)
CC1(C)C(=O)CCC2C1=CCC1C2CCC2(C)C(O)CCC12 (stereo unspecified)	none (no result: pPAFAH FP inh, PfM18AAP inh-1)
